Laboratory results published in PubChem BioAssay (NCATS).
Results filed as inconclusive are left out. Calls of active or inactive are those of the source. The call rests on the fitted dose curve; in most records, active means well fitted cell-killing curve with a large enough effect; inconclusive means small, poorly fitted or top-dose-only effect, or effect the other way; inactive means flat fitted curve, though single readings scatter.

What was measured:
Assay in all cases: Primary qHTS to identify gynecologic anti-cancer compounds using libraries of approved drugs and bioactive compounds (AID 1345084); further: nearly all actives have a fitted effect of over 55% in size
C33A = details: Gynecologic cancer cell panel viability, ATPlite luminescence, 48 h; series mostly up to 57.5 µM
How it was run: (§1)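 Five-concentration response, 48 h; readout is ATP-driven luciferase luminescence.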

CAOV3 = details: Gynecologic cancer cell panel viability, ATPlite luminescence, 48 h; series mostly up to 57.5 µM
How it was run: as §1

CASKI = details: Gynecologic cancer cell panel viability, ATPlite luminescence, 48 h; series mostly up to 57.5 µM
How it was run: as §1

Es-2 = details: Gynecologic cancer cell panel viability, ATPlite luminescence, 48 h; series mostly up to 57.5 µM
How it was run: as §1

HeLa = details: Gynecologic cancer cell panel viability, ATPlite luminescence, 48 h; series mostly up to 57.5 µM
How it was run: as §1

Hek293T = details: Gynecologic cancer cell panel viability, ATPlite luminescence, 48 h, control line for the selectivity index; series mostly up to 57.5 µM
How it was run: as §1

JEG-3 = details: Gynecologic cancer cell panel viability, ATPlite luminescence, 48 h; series mostly up to 57.5 µM
How it was run: as §1

OV90 = details: Gynecologic cancer cell panel viability, ATPlite luminescence, 48 h; series mostly up to 57.5 µM
How it was run: as §1

PA-1 = details: Gynecologic cancer cell panel viability, ATPlite luminescence, 48 h; series mostly up to 57.5 µM
How it was run: as §1

SKOV3 = details: Gynecologic cancer cell panel viability, ATPlite luminescence, 48 h; series mostly up to 57.5 µM
How it was run: as §1

Tov-21-G = details: Gynecologic cancer cell panel viability, ATPlite luminescence, 48 h; series mostly up to 57.5 µM
How it was run: as §1

Tov112D = details: Gynecologic cancer cell panel viability, ATPlite luminescence, 48 h; series mostly up to 57.5 µM
How it was run: as §1

Measured: Potency

C[C@@H](O)[C@H](NC(=O)c1ccc(C#Cc2ccc(CN3CCOCC3)cc2)cc1)C(=O)NO
inactive: all assays above

C=C1CCC2C(C)(COC(C)=O)CCCC2(C)C1CCC(C)CC(=O)O (stereo not given)
inactive: all assays above

CC1CCC2(CO)C(C(=O)O)=CCCC2C1(C)CCc1ccoc1 (stereo not given)
inactive: all assays above

COC(=O)CC(O)CC(O)/C=C/c1c(C)ccc2c1C(O)CC(C)C2 (stereo not given)
inactive: all assays above

O=C(CCCCN1CCOCC1)Nc1ccc(-c2cccnc2)cc1
inactive: all assays above

O=C(/C=C/c1ccccc1)OC[C@]12O[C@H]1[C@@H](O)[C@@H]1C=CO[C@@H](O[C@@H]3O[C@H](CO)[C@@H](O)[C@H](O)[C@H]3O)[C@@H]12
inactive: all assays above

C[C@@H]1C(=O)O[C@H]2[C@H](O)C34[C@H]5C[C@@H](C(C)(C)C)C36[C@@H](OC(=O)[C@@H]6O)O[C@@]4(C(=O)O5)[C@@]12O (stereo not given in full)
inactive: all assays above

COc1cc2c(cc1O)[C@H](c1ccc(O[C@@H]3O[C@H](CO)[C@@H](O)[C@H](O)[C@H]3O)c(OC)c1)[C@@H](CO)[C@](O)(CO)C2
inactive: all assays above

CC(C)CC(=O)OC1OC=C(CO[C@@H]2O[C@H](CO)[C@@H](O)[C@H](O)[C@H]2O)C2CC(O)C(O)(CO)C12 (stereo not given in full)
inactive: all assays above

C[C@@H]1O[C@@H](OC[C@H]2O[C@@H](Oc3cc(O)cc4c3C(=O)C(O)(Cc3ccc(O)cc3)O4)[C@H](O)[C@@H](O)[C@@H]2O)[C@H](O)[C@H](O)[C@H]1O (stereo not given in full)
inactive: all assays above

CC(C)(F)C[C@@H](N[C@@H](c1ccc(-c2ccc(S(C)(=O)=O)cc2)cc1)C(F)(F)F)C(=O)NC1(C#N)CC1
inactive: all assays above

C=C[C@H]1C(O[C@@H]2O[C@H](CO)[C@@H](O)[C@H](O)[C@H]2O)OC=C2C(=O)N3CCc4c([nH]c5ccccc45)[C@H]3C[C@H]21 (stereo not given in full)
inactive: all assays above

COC(=O)C1=CO[C@@H](O[C@@H]2O[C@H](CO)[C@@H](O)[C@H](O)[C@H]2O)[C@@H]2[C@@](C)(O)[C@@H](OC(=O)/C=C/c3ccc(O)cc3)C[C@]12O
inactive: all assays above

CC(C)=CCC/C(C)=C/Cc1ccc(O)c(C2OC(=O)c3cc(C(=O)O)cc(O)c32)c1O (stereo not given)
inactive: all assays above

C[C@H]1CC[C@@H]2N(C1)C[C@@H]1[C@H]([C@@H](O)[C@H](O)[C@]3(O)[C@H]1C[C@@]14OC5(O)[C@@H](C[C@@H](O)[C@@H]31)[C@]4(C)CC[C@@H]5O)[C@]2(C)O
inactive: all assays above
